Test results: PubChem BioAssay (NCI)
The panel holds about 83,000 compounds, 20% with a hit somewhere; the sample as a whole holds those more often.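 48-hour exposure, single concentration, 96-well plates; percent growth endpoint where 0 means no net growth. Active: below 10.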 Activity calls are given as the source filed them.

Key:
Experiment in all cases: NCI-60 one-dose screen, 48 h (100 = growth as untreated, 0 = no growth, -100 = all killed)
Conditions in all cases: 10 µM unless noted
T-47D breast = system: T-47D breast
BT-549 breast = system: BT-549 breast
MDA-MB-435 melanoma = system: MDA-MB-435 melanoma
SW-620 colon = system: SW-620 colon
MCF7 breast = system: MCF7 breast
HCT-116 colon = system: HCT-116 colon
HCC-2998 colon = system: HCC-2998 colon
KM12 colon = system: KM12 colon

Measured: growth

COc1ccc(C2=C/C(=C\c3ccccc3O)C(=O)N2Cc2ccccc2)cc1
inactive: T-47D breast 68.9% | BT-549 breast 70.4% | SW-620 colon 92.2% | MCF7 breast 62.8% | HCT-116 colon 72.5% | HCC-2998 colon 107% | KM12 colon 70.3%
active: MDA-MB-435 melanoma -4.21%

C#CCOc1ccc(C2=NN(C)C3N=C(Cl)c4ncn(C)c4N23)cc1OCC#C (stereo unspecified)
inactive: T-47D breast 77.4% | BT-549 breast 99.6% | MDA-MB-435 melanoma 108% | SW-620 colon 93.6% | MCF7 breast 98.5% | HCT-116 colon 93.3% | HCC-2998 colon 104% | KM12 colon 102%

CSc1nc(CC(C)C)c(C#N)c(=O)n1C
inactive: T-47D breast 33.4% | BT-549 breast 58.8% | MDA-MB-435 melanoma 65.8% | SW-620 colon 63.1% | MCF7 breast 38.7% | HCT-116 colon 60.4% | HCC-2998 colon 79.4% | KM12 colon 86.5%

COC1CC(O)C2=C(CC3C(/C(C)=C\CC=C(C)C)CCC3(C)O2)C1=O (stereo unspecified)
inactive: T-47D breast 94.9% | BT-549 breast 107% | MDA-MB-435 melanoma 109% | SW-620 colon 104% | MCF7 breast 99.4% | HCT-116 colon 98.9% | HCC-2998 colon 105% | KM12 colon 107%

CC(C)(C)n1cc(-c2ccnc(NCCNS(=O)(=O)c3ccc(C(F)(F)F)cc3)c2)c(-c2ccccc2)n1
inactive: T-47D breast 62.5% | BT-549 breast 93.7% | MDA-MB-435 melanoma 100% | SW-620 colon 99.2% | MCF7 breast 63% | HCT-116 colon 58.9% | HCC-2998 colon 111% | KM12 colon 96.7%

O=C(Nc1cccc(Cl)c1)Oc1c(Cl)c(Cl)c(Cl)c(Cl)c1Cl
inactive: T-47D breast 80.1% | BT-549 breast 88.5% | MDA-MB-435 melanoma 98.7% | SW-620 colon 100% | MCF7 breast 84.9% | HCT-116 colon 95.7% | HCC-2998 colon 119% | KM12 colon 102%

O=C(/C=C/c1ccco1)Nc1ncc(Cc2ccc(F)cc2)s1
inactive: T-47D breast 49.3% | BT-549 breast 24.2% | SW-620 colon 25.4% | MCF7 breast 15.8% | HCT-116 colon 19.5% | KM12 colon 16.1%
active: MDA-MB-435 melanoma -17.6% | HCC-2998 colon 7.46%

O=c1[nH]c(CN2CCN(c3ccccc3)CC2)nc2c(Br)cc(Br)cc12
inactive: T-47D breast 103% | BT-549 breast 123% | MDA-MB-435 melanoma 108% | SW-620 colon 102% | MCF7 breast 110% | HCT-116 colon 107% | HCC-2998 colon 101% | KM12 colon 105%

C=CC(=O)NCc1cccc(Nc2ncc(Br)c(NCCCNC(=O)C3CCC3)n2)c1
active: T-47D breast -12% | BT-549 breast -50.2% | MDA-MB-435 melanoma -51.4% | SW-620 colon 0.584% | MCF7 breast 1.62% | HCT-116 colon 4.93% | HCC-2998 colon -48.6% | KM12 colon 4.95%

Cc1ccc(C(=O)Nc2ccc(CN3CCN(C)CC3)c(C(F)(F)F)c2)cc1C#Cc1cnc(N)c2ccccc12
inactive: T-47D breast 30.5% | BT-549 breast 51.3%
active: MDA-MB-435 melanoma -97% | SW-620 colon -88.4% | MCF7 breast -81.5% | HCT-116 colon -90.5% | HCC-2998 colon -83.5% | KM12 colon -83.1%

CN1C(=O)N(C)C2C1NN=c1s/c(=C\c3ccc(F)cc3)c(=O)n12 (stereo unspecified)
inactive: T-47D breast 13.3% | BT-549 breast 44.2% | SW-620 colon 10.2% | HCC-2998 colon 57.8% | KM12 colon 18.9%
active: MDA-MB-435 melanoma -19% | MCF7 breast 4.25% | HCT-116 colon 4.86%

CCC(C)C(N)C(=O)NC(CC(C)C)C(=O)N1CCCC1C(=O)NC(Cc1c[nH]c2ccccc12)C(=O)NC(CCCCN)C(=O)NC(Cc1c[nH]c2ccccc12)C(=O)N1CCCC1C(=O)NC(Cc1c[nH]c2ccccc12)C(=O)NC(Cc1c[nH]c2ccccc12)C(=O)N1CCCC1C(=O)NC(Cc1c[nH]c2ccccc12)C(=O)NC(CCCNC(=N)N)C(=O)NC(CCCNC(=N)N)C(N)=O (stereo unspecified)
inactive: T-47D breast 108% | BT-549 breast 109% | MDA-MB-435 melanoma 95.9% | SW-620 colon 108% | MCF7 breast 121% | HCT-116 colon 95.3% | HCC-2998 colon 101% | KM12 colon 63.7%

CCOC(=O)c1c(C)n2c(=O)cc(C)c3c(OC(C)=O)c(OC(C)=O)cc1c32
inactive: T-47D breast 52.7% | BT-549 breast 80.3% | MDA-MB-435 melanoma 83.3% | SW-620 colon 34.8% | MCF7 breast 62.2% | HCT-116 colon 23.3% | HCC-2998 colon 84.4% | KM12 colon 86.7%

COc1cccc(C(=O)Nc2cccc(NC(=O)c3ccccn3)c2)c1
inactive: T-47D breast 87.4% | BT-549 breast 91.3% | MDA-MB-435 melanoma 93.2% | SW-620 colon 109% | MCF7 breast 83% | HCT-116 colon 94% | HCC-2998 colon 83.2% | KM12 colon 99.6%

CN1CCN(Cc2ccc(NC(=O)c3cc(C#Cc4cnc(N)c5ncccc45)n(C)n3)cc2C(F)(F)F)CC1
inactive: T-47D breast 101% | BT-549 breast 117% | MDA-MB-435 melanoma 102% | SW-620 colon 88.1% | MCF7 breast 39.7% | HCT-116 colon 96.1% | HCC-2998 colon 128% | KM12 colon 87.8%

Cc1c(C)c2c(c(C)c1OC(=O)CCC(=O)[O-])CCC(C)(CCCCCCCCCCC[P+](c1ccccc1)(c1ccccc1)c1ccccc1)O2 (stereo unspecified)
active: T-47D breast -41.6% | BT-549 breast -60.2% | MDA-MB-435 melanoma -89% | SW-620 colon 9.14% | MCF7 breast -28.2% | HCT-116 colon -9.97% | HCC-2998 colon -70.3% | KM12 colon -87.7%

O=C(OCC(O)C(=O)NC12CC3CC(CC(C3)C1)C2)c1cccc(Br)c1 (stereo unspecified)
inactive: T-47D breast 93.2% | BT-549 breast 115% | MDA-MB-435 melanoma 97% | SW-620 colon 99.2% | MCF7 breast 91.7% | HCT-116 colon 99% | HCC-2998 colon 114% | KM12 colon 107%

CN1CCN(Cc2ccc(NC(=O)c3cncc(C#Cc4c(N)ncc5c(F)cccc45)c3)cc2C(F)(F)F)CC1
inactive: BT-549 breast 12.5%
active: T-47D breast -25.2% | MDA-MB-435 melanoma -83% | SW-620 colon -51.9% | MCF7 breast -67.3% | HCT-116 colon -89.1% | HCC-2998 colon -11.9% | KM12 colon -72.9%

COc1ccc(S(=O)(=O)NC2c3ccccc3CC2O)cc1OC (stereo unspecified)
inactive: T-47D breast 105% | BT-549 breast 112% | MDA-MB-435 melanoma 105% | SW-620 colon 100% | MCF7 breast 97.3% | HCT-116 colon 104% | HCC-2998 colon 99.8% | KM12 colon 101%

C#CCOc1cccc(Nc2c(Cl)c(CCl)nc3ccc(Oc4ccccc4)cc23)c1
inactive: T-47D breast 82.1% | BT-549 breast 15.8% | MDA-MB-435 melanoma 15.6% | SW-620 colon 20.6% | MCF7 breast 12.9% | HCT-116 colon 27.2% | HCC-2998 colon 104% | KM12 colon 69.7%

Cc1ccc(Nc2oc(-c3ccccc3)nc2[P+](c2ccccc2)(c2ccccc2)c2ccccc2)cc1
active: T-47D breast -28.5% | BT-549 breast -21.5% | MDA-MB-435 melanoma -62.8% | SW-620 colon -48.2% | MCF7 breast -20.2% | HCT-116 colon -66.4% | HCC-2998 colon -89.4% | KM12 colon -51.5%

COc1cccc(/C=C/C(=O)/C=C(/C=C/c2cccc(OC)c2OC)OB(F)F)c1OC
inactive: T-47D breast 41.2% | BT-549 breast 48% | MDA-MB-435 melanoma 14.8% | SW-620 colon 16.4% | MCF7 breast 26.8% | HCC-2998 colon 121% | KM12 colon 86.5%
active: HCT-116 colon 8.38%

Nc1ncc(-c2ccc3ncnc(N4CCc5cc(F)c(Cl)cc54)c3c2)cn1
inactive: BT-549 breast 33.7% | MDA-MB-435 melanoma 55.8% | SW-620 colon 66.4% | MCF7 breast 24.3% | HCT-116 colon 46.9% | HCC-2998 colon 61.5% | KM12 colon 58%
active: T-47D breast 8.79%

CC(=O)Cc1nsc(NC(=O)c2cc(-c3cc(Cl)ccc3Cl)oc2C)n1
inactive: T-47D breast 87.6% | BT-549 breast 102% | MDA-MB-435 melanoma 101% | SW-620 colon 107% | MCF7 breast 97.7% | HCT-116 colon 95.8% | HCC-2998 colon 103% | KM12 colon 107%

CO[C@H]1/C=C/O[C@@]2(C)Oc3c(C)c(O)c4c(O)c(c5c(nc6cc(C)ccn65)c4c3C2=O)NC(=O)/C(C)=C\C=C\[C@H](C)[C@H](O)[C@@H](C)C(O)[C@@H](C)[C@H](OC(C)=O)[C@@H]1C (stereo partly specified)
inactive: BT-549 breast 97.4% | MDA-MB-435 melanoma 104% | SW-620 colon 114% | MCF7 breast 103% | HCT-116 colon 94.9% | HCC-2998 colon 106% | KM12 colon 108%
active: T-47D breast -5.36%

CC(C)n1cc(C2=C(c3cccc4ccccc34)C(=O)NC2=O)c2cc(Br)ccc21
inactive: T-47D breast 90% | BT-549 breast 92.6% | MDA-MB-435 melanoma 61.6% | SW-620 colon 46.7% | MCF7 breast 76.1% | HCT-116 colon 35.4% | HCC-2998 colon 52.1% | KM12 colon 36.5%

Nc1cc(-c2ccc(Cl)cc2)nn1-c1nc(-c2ccc(Br)cc2)cs1
inactive: T-47D breast 98.2% | BT-549 breast 100% | MDA-MB-435 melanoma 99.7% | SW-620 colon 106% | MCF7 breast 89.8% | HCT-116 colon 94.4% | HCC-2998 colon 101% | KM12 colon 104%
